# FBA Mtb inh = Mtb FBA enzyme inhibitors, primary screen, biochemical, fluorescence, strain H37Rv; purified M. tuberculosis FBA, fluorescence read-out; Fructose-bisphosphate aldolase (Mycobacterium tuberculosis (strain ATCC 25618 / H37Rv)), …; inhibition, % at 1 µM; hit rate 2.3% among 360,000;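 also: 0% = vehicle and 100% = reference inhibitor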
# Target sequence (P9WQA3 whole entry, looked up): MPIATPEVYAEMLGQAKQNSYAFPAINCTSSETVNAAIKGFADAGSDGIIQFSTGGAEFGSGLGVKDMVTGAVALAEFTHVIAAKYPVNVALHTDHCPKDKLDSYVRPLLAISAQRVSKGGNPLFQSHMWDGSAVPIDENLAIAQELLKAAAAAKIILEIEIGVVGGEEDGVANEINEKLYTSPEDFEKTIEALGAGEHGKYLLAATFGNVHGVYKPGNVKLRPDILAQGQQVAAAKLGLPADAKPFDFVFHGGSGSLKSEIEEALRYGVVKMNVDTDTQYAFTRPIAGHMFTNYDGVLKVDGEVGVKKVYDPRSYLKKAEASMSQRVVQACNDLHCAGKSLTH
# Mtb BioA inh = M. tuberculosis BioA enzyme inhibitors, primary screen, biochemical, plate reader, single point, HTS; 7,8-diaminopelargonic acid synthase BioA (Mycobacterium tuberculosis); purified M. tuberculosis BioA enzyme; inhibition, % at 9.99 µM; hit rate 0.096% among 360,000; AID 602481, 2012; in the data active = inhibition above about 40%
# SARS 3CLpro inh = SARS-CoV 3CLpro protease inhibitors, primary screen, biochemical, quenched FRET; AID 1706, 2009; inhibition, % at 6 µM; hit rate 0.14% among 290,000; recombinant SARS-CoV 3CLpro, quenched FRET peptide cleavage; in the data active = inhibition above about 12%
# FadD28 FP inh = inhibitors of FadD28 bisubstrate probe binding, primary screen, biochemical, fluorescence polarization, single point; inhibition, % at 12.5 µM; hit rate 0.22% among 360,000; AID 588549, 2011; Mycobacterium tuberculosis FadD28 fatty-acid-AMP ligase; in the data active = inhibition above about 8.5%, passing the limit was not always enough
# GDH-TPI counter-1 = GDH-TPI coupling enzyme inhibitors, primary screen, artefact control for M. tuberculosis FBA inhibitor project, biochemical, absorbance, full deck. inhibition, % at 4.8 µM. AID 588335, 2011. hit rate 1.2% among 360,000. GDH-TPI coupled enzyme counterscreen, NADH absorbance; in the data active = inhibition above about 30%;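 also: 0% = DMSO wells and 100% = wells lacking the enzyme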
# Mtb FBA inh conf = M. tuberculosis aldolase blockers, biochemical, fluorescence, strain H37Rv, confirmation; inhibition, % at 1 µM; shares compounds with FBA Mtb inh; hit rate 78% among 5,600; purified M. tuberculosis FBA, fluorescence read-out;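 also: 0% = vehicle wells and 100% = reference inhibitor wells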
# GDH-TPI counter-2 = GDH-TPI coupling enzyme inhibitors, artefact control for M. tuberculosis FBA inhibitor project, biochemical, fluorescence, high throughput | shares compounds with FBA Mtb inh | hit rate 81% among 5,600 | GDH-TPI coupled enzyme counterscreen | inhibition, % at 1 µM; in the data active = inhibition above about 10%
# Numbers without * were called inactive; · = no result given; + = active, no number. A selection: hits, their analogues and other compounds. The true share with any hit is near 3.1%. Rule as the data show it, unless noted: active = inhibition above about 27%; inactive = the rest.
SMILES,FBA Mtb inh,Mtb BioA inh,SARS 3CLpro inh,FadD28 FP inh,GDH-TPI counter-1,Mtb FBA inh conf,GDH-TPI counter-2
CCNC(=S)Nc1ccc2c(c1)c(=O)n(C)n2CC=C(C)C,63*,1,·,-1,3,185*,152*
c1csc(C2Nc3ccccc3-c3nc4ccccc4n32)c1 (stereo not given),58*,·,0,-1,22,138*,97*
COc1cc2sc(-c3ccc(S(C)(=O)=O)cc3)c(C(=O)NCc3ccc(C)o3)c2cc1OC,37*,0,·,-4,20,100*,83*
O=C(C(O)c1ccc(Br)cc1)N1CCC(Nc2ccc3[nH]ncc3c2)CC1 (stereo not given),42*,1,·,-2,5,+,+
COC(=O)c1cccc(Cn2c(Cl)c(/C=N/NC(=O)c3ccccc3Cl)sc2=O)c1,-6,0,-4,-4,9,·,·
Cc1cccn2c(=O)c3cc(C(=O)NC4CCCCCC4)sc3nc12,27,-1,-5,-3,4,·,·
O=C1CCCN1CCCNc1nc2c(S(=O)(=O)c3ccccc3)nnn2c2ccc(Cl)cc12,41*,1,0,-3,-1,1,-2
O=C(Nc1c(-c2ccccc2)nc2ccccn12)c1ccccc1,-1,1,1,0,1,·,·
C[C@@H]1CN([C@@H](C)CO)C(=O)c2cc(C#C[C@@H](C)O)cnc2O[C@H]1CN(C)C(=O)Cc1ccncc1,·,0,·,·,·,·,·
CC(C)=CCOc1ccc2ccc(=O)oc2c1,65*,1,3,-4,8,60*,50*
CC(=O)N1N=C(c2ccncc2)OC12CCCCCC2,77*,-1,-3,1,7,+,+
Cc1cc(OCC(=O)NCCc2ccc(S(N)(=O)=O)cc2)c2c(C)cc(=O)oc2c1,67*,-3,-7,-3,-6,120*,97*
Cc1nc(N2CCOCC2)c(C#N)c2c1COC(C)(C)C2,51*,·,1,-3,-5,8,-5
C[C@@H]1CN([C@H](C)CO)C(=O)c2cc(/C=C/c3ccccc3)cnc2O[C@H]1CN(C)Cc1cncnc1,·,-3,·,·,·,·,·
CCCCC1OC2(C)OC(=N)C1(C#N)C(C#N)(C#N)C2c1ccccc1 (stereo not given),78*,·,4,0,11,116*,83*
Cc1ccc(NC(=O)/C(=C\c2ccc([N+](=O)[O-])cc2)NC(=O)c2ccccc2)cc1,-4,4,5,0,20,·,·
COc1ccc(CNC(=O)CN2C(=O)NC(C)(c3cccc(Br)c3)C2=O)cc1 (stereo not given),0,0,-1,1,6,·,·
O=C(NCc1ccc(F)cc1)c1cnccn1,2,0,0,0,7,·,·
CCC(=O)N1C[C@H](C)[C@@H](OC)CN(C)C(=O)c2ccc(NC(=O)c3ccccc3)cc2OC[C@@H]1C,·,1,·,·,·,·,·
CNC(=O)C1(C)Cc2c(-c3ccc4c(c3)OCO4)ccnc2O1 (stereo not given),49*,0,·,-1,2,+,+
Cc1ccccc1-c1coc2cc(O)ccc2c1=O,48*,-2,1,0,20,97*,81*
CCN(CC)c1ccc(O)c(C=Nc2ccc(C)c(C)c2)c1,-3,0,-2,-3,26,·,·
C=CCn1c(SCC(=O)Nc2nncs2)nnc1-c1ccco1,75*,6,5,-3,-1,+,+
CCOC(=O)c1sc(C)c2c1NC1(CCCCCC1)NC2=O,6,-2,-1,0,10,·,·
Cc1ccc2oc(-c3cccc(NC(=O)C4CCCO4)c3)nc2c1 (stereo not given),51*,2,0,-3,9,120*,98*
SMILES,FBA Mtb inh,Mtb BioA inh,SARS 3CLpro inh,FadD28 FP inh,GDH-TPI counter-1,Mtb FBA inh conf,GDH-TPI counter-2
Cc1cccc(-n2c(SCC(=O)Nc3nnc(C)s3)nnc2-c2ccoc2C)c1,46*,6,-2,-1,6,38*,31*
C[C@H](CO)N1C[C@H](C)[C@H](CN(C)Cc2ccc(C(F)(F)F)cc2)Oc2ccc(NC(=O)Nc3ccc4c(c3)OCO4)cc2C1=O,·,-3,·,·,·,·,·
CC(=O)Nc1ncnc2c1c(-c1ccc(Cl)cc1)nn2C(C)(C)C,50*,·,-3,-5,-8,81*,75*
C[C@@H]1CN([C@@H](C)CO)S(=O)(=O)c2ccc(C#CC3CC3)cc2O[C@H]1CN(C)C(=O)c1ccncc1,·,-6,·,·,·,·,·
Cc1cc2ncc(-c3cccs3)nc2cc1C,73*,·,-5,-3,8,68*,58*
Cc1ccc(S(=O)(=O)Oc2ccc(/C=N/N=C3/NC(=O)C(CC(=O)O)S3)cc2)cc1 (stereo not given),1,·,·,-6,22,·,·
CN(C)C(=O)Oc1ccc(-c2cn3cc(C(F)(F)F)ccc3n2)cc1,34*,0,2,-3,6,70*,59*
O=C(c1cccnc1)N1C[C@H]2[C@@H](c3ccccc31)[C@H](CO)N2Cc1ccc2c(c1)OCO2,·,-3,·,·,·,·,·
Oc1ccc(Br)cc1C=Nc1ccc2c3c(cccc13)CC2,38*,·,-3,0,6,+,+
N#Cc1c(N)n(-c2ccccc2N)c2nc3ccccc3nc12,0,·,4,0,14,·,·
CO[C@H]1CN(C)C(=O)c2ccc(NS(=O)(=O)c3ccccc3C)cc2OC[C@H](C)N(C)C[C@H]1C,·,-3,·,·,·,·,·
C[C@H](CO)N1C[C@H](C)[C@H](CN(C)S(=O)(=O)c2ccc(F)cc2)Oc2ncc(-c3ccncc3)cc2C1=O,·,-2,·,·,·,·,·
CCC(C)Sc1cccc(-c2nc3cc(C)ccn3c2NC2CCCCC2)c1 (stereo not given),45*,-1,·,-2,24,140*,133*
O=C(NCc1ccc(F)cc1)[C@H]1C[C@H]2C(=O)N3CCC[C@H]3C(=O)N2[C@H]1c1cccc(OCCO)c1,·,-1,·,·,·,·,·
Cn1c(=O)c2cc(NC(=S)NCc3ccccc3F)ccc2n1Cc1ccccc1,18,6,·,0,10,·,·
CCCN1CCN(C(=O)Cn2nc(C)n3c(cc4c(OC)cccc43)c2=O)CC1,86*,1,·,-4,-3,169*,113*
CN1c2ccc(-c3ccccc3)cc2[C@H]2[C@H](CCN2C(=O)c2ccncc2)[C@H]1CO,·,18,·,·,·,·,·
O=C(Nc1ccc(C(F)(F)F)cc1)N[C@@H]1CC[C@H](CCn2cc(C3(O)CCCC3)nn2)O[C@@H]1CO,·,2,·,·,·,·,·
CCCCNC(=O)c1cc2c(=O)n(CC)c3ccccc3c2s1,7,-1,-1,-2,12,·,·

# Compound activity (PubChem)
